This passage reports composite z-score, z-score and composite Z-score results from PubChem BioAssay.

Activity calls are given as the source filed them.

Test [1] concerns Human papillomavirus type 1a protein E7 (residues 44-93). Description: small molecules binding HPV E7 44-93 – biochemical, small-molecule microarray, residues 44-93, 635 nm fluorescence, primary screen (AID 1108).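 Also: E7 fragment applied at 1 µg/mL in TBST for 1 h at 4 C; score combines spot fluorescence with its signal to noise ratio.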 Particulars: fluorescence 635 nm, higher = more signal.
Test [2] in a line: hepatitis C replication reporter changes, two-sided – Huh7 cells, luciferase reporter, HCV replication inhibitor project, primary screen (AID 1109).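 Also: huh7 hepatoma cells harbouring a luciferase neomycin HCV replicon reporter; luciferase luminescence as measure of HCV replicon replication; test concentration not given here.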 Particulars: Huh7 HCV replicon luciferase reporter, 48 h; higher = more signal. For orientation: Reporter assays use an easily measured gene product as a stand-in for the process of interest.
In test [3] the target is Left-right determination factor 2 (Homo sapiens) (UniProt O00292). The test is described as follows: small molecules binding LEFTY2 protein – biochemical, small-molecule microarray, 635 nm fluorescence scan, primary screen (AID 1110). Particulars: higher = more signal.
Test [4] addresses Calmodulin-1 (Homo sapiens) (UniProt P0DP23). The test is described as follows: small molecules binding calmodulin-1 with EGTA – biochemical, small-molecule microarray, Cy5-labelled CALM1, profiling panel (AID 1111).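 Also: labelled calmodulin applied in Tris saline Tween buffer holding calcium plus EGTA and DTT.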 Particulars: Cy5-CALM1 binding fluorescence, higher = more signal.
Test [5] shares this target. The test is described as follows: small molecules binding Ca-loaded calmodulin-1 – biochemical, small-molecule microarray, Cy5-labelled CALM1, plus calcium, artefact control for SMM control-protein annotation, profiling panel (AID 1112).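 Also: score merges spot fluorescence with signal to noise from triplicate slides.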 Particulars: Cy5-CALM1 binding fluorescence, higher = more signal.
A short description of test [6]: probe aWnt5a binding to arrayed compounds – biochemical, biotinylated probe, 635/667 nm fluorescence, primary screen (AID 1113).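 Also: score merges 667 nm fluorescence intensity with signal-to-noise per printed feature.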 Particulars: small-molecule microarray, higher = more signal.
Test [7] is described as follows: probe aShh binding to arrayed compounds – biochemical, biotinylated probe, 635/667 nm fluorescence, primary screen (AID 1114).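 Also: probe is biotin-labelled aShh protein from a stem cell growth factor screen; measures binding of labelled protein to compounds printed on the slide; score merges feature fluorescence at 667 nm with signal-to-noise.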 Particulars: small-molecule microarray, higher = more signal.
A short description of test [8]: probe aNog binding to arrayed compounds – biochemical, biotinylated probe, 635/667 nm fluorescence, primary screen (AID 1115).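 Also: probe is biotinylated aNog protein used at 0.15 µg/mL for 1 h at 4 C; z-score combines 667 nm fluorescence of each spot with its signal to noise.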 Particulars: small-molecule microarray, higher = more signal.
Test [9] addresses Torsin-1A-interacting protein 1 (Homo sapiens) (UniProt Q5JTV8). Description: compound microarray binding of lysate hLAP1 – cell lysate, small-molecule microarray, COS7 lysate, 635/667 nm fluorescence, primary screen (AID 1116). The conditions noted are these: 635 nm fluorescence, higher = more signal.
The target in test [10] is Alpha-bungarotoxin (Bungarus multicinctus) (UniProt P60615). The test is described as follows: compounds binding labelled alpha-BTX control protein – biochemical, small-molecule microarray, Alexa647 label, 635/667 nm fluorescence, artefact control for SMM control protein annotation, profiling panel (AID 1117). The conditions noted are these: alpha-BTX-A647 binding fluorescence, higher = more signal.

In a further test the target is Albumin (Bos taurus) (UniProt P02769). The test is described as follows: compounds binding labelled BSA control protein – biochemical, small-molecule microarray, Alexa647 label, 635/667 nm fluorescence, artefact control for SMM control protein annotation, profiling panel (AID 1118).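 Also: score merges 667 nm emission intensity and signal-to-noise per printed compound spot.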 The conditions noted are these: BSA-A647 binding, fluorescence 635 nm, higher = more signal.

Test [11] can be described thus: probe aXIP binding to arrayed compounds – biochemical, NeuroSMM set, 635/667 nm fluorescence, primary screen (AID 1119).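 Also: probe is the protein aXip251-270 applied at 1 µg/mL to compound-printed slides; binding of probe to printed compounds measured as 667 nm fluorescence plus signal to noise.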 The conditions noted are these: small-molecule microarray, higher = more signal, called active from +8 up or from −8 down.
Test [12] is described as follows: probe aNOTCH3 binding on compound microarray – biochemical, small-molecule microarray, 635/667 nm fluorescence, primary screen (AID 1120).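 Also: probe is a biotin-tagged antibody raised against NOTCH3 rather than NOTCH3 protein; score merges spot fluorescence near 667 nm with spot signal to noise.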 Particulars: higher = more signal.
Test [13] is described as follows: probe aNOTCH2 binding on compound microarray – biochemical, small-molecule microarray, 635/667 nm fluorescence, primary screen (AID 1121).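 Also: score merges feature fluorescence read at 667 nm with its signal to noise.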 Particulars: higher = more signal.
In test [14] the target is Carbonic anhydrase 2 (Homo sapiens) (UniProt P00918). The test is described as follows: compounds binding carbonic anhydrase 2 – biochemical, small-molecule microarray, Alexa647-labelled CAII, profiling panel (AID 1122). The conditions noted are these: CAII-A647 binding fluorescence, higher = more signal.
A short description of test [15]: COS7 lysate on small-molecule microarray, probe aHis, 635 nm (AID 1123).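 Also: z-score combines 667nm fluorescence intensity with signal-to-noise per printed compound spot.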 The conditions noted are these: COS7 cell lysate, fluorescence, higher = more signal.
The nature of test [16]: probe aLAP1 signal on lysate-treated microarray – cell lysate, small-molecule microarray, COS7 lysate, primary screen (AID 1124).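 Also: lysate comes from COS7 cells expressing LAP1 and is applied at 0.3 µg/mL; score merges spot fluorescence near 667 nm with signal-to-noise over triplicate slides.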 Particulars: probe aLAP1, fluorescence, higher = more signal.
The next test concerns Sam68 (KHDRBS1). The test is described as follows: compounds binding KHDRBS1 protein – biochemical, small-molecule microarray, 635 nm fluorescence, primary screen (AID 1125).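 Also: score merges 667 nm channel intensity with signal to noise over triplicate slides.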 Particulars: higher = more signal.
Test [17] has as its system Chordin-like protein 2 (CHRDL2). The test is described as follows: compounds binding chordin-like 2 – biochemical, small-molecule microarray, 635 nm fluorescence, primary screen (AID 1126).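 Also: printed compound slides probed with Chrdl2 protein at 4 µg/mL for 1 h at 4 C; score merges 667 nm emission intensity with signal to noise over three replicate slides.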 The conditions noted are these: fluorescence 635 nm, higher = more signal.
The target in test [18] is Concanavalin-A (Canavalia ensiformis) (UniProt P02866). Description: compounds binding concanavalin A lectin – biochemical, small-molecule microarray, Alexa647 label, 635 nm, artefact control for SMM control protein annotation, primary screen (AID 1127).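 Also: z combines 667 nm emission intensity with signal-to-noise across three replicate slides.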 Particulars: ConA-A647 binding fluorescence, higher = more signal.
Concanavalin-A (Canavalia ensiformis), sequence (P02866 whole entry, looked up): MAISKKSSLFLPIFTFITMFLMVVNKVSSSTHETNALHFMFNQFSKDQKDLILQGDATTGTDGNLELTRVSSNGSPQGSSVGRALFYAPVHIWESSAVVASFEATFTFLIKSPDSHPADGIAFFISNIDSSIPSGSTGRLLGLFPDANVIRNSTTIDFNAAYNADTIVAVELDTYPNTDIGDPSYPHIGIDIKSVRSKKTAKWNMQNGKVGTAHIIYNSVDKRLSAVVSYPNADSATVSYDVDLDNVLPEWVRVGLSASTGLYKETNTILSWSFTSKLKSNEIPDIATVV

Torsin-1A-interacting protein 1 (Homo sapiens), sequence (Q5JTV8 whole entry, looked up): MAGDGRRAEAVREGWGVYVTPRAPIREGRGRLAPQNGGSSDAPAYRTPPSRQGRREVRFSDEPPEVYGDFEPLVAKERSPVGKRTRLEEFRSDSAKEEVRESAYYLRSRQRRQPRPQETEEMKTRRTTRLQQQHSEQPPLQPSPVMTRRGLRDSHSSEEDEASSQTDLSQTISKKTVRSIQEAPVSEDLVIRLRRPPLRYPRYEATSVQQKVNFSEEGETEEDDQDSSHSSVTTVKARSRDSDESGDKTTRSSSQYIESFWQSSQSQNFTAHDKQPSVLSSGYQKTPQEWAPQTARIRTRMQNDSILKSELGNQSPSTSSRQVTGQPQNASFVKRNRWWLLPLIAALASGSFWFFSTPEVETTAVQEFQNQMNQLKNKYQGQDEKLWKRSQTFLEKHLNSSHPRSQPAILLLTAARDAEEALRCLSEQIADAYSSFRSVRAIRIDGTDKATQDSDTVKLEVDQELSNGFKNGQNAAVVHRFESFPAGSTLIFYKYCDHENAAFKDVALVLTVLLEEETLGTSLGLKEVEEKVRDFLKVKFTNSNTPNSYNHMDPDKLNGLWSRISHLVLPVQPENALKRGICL
Albumin (Bos taurus), sequence (P02769 whole entry, looked up): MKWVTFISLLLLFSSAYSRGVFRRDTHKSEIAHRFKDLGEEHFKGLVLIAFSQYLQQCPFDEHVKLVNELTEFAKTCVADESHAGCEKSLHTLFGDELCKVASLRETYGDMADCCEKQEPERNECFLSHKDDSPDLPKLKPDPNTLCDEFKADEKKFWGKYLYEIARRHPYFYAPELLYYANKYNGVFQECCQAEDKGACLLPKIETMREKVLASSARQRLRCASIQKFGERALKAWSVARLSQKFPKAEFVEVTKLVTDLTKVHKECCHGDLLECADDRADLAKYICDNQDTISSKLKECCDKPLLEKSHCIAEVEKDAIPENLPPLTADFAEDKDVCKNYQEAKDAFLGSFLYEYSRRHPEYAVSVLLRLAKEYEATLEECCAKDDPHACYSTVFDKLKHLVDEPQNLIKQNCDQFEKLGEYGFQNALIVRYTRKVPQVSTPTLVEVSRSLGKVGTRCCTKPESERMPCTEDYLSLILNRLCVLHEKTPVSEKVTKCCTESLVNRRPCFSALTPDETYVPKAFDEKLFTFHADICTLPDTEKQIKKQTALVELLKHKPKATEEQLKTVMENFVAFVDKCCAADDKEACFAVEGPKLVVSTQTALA
Alpha-bungarotoxin (Bungarus multicinctus), sequence (P60615 whole entry, looked up): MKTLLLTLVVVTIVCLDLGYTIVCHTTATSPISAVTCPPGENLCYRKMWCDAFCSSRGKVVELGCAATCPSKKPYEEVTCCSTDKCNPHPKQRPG
Left-right determination factor 2 (Homo sapiens), sequence (O00292 whole entry, looked up): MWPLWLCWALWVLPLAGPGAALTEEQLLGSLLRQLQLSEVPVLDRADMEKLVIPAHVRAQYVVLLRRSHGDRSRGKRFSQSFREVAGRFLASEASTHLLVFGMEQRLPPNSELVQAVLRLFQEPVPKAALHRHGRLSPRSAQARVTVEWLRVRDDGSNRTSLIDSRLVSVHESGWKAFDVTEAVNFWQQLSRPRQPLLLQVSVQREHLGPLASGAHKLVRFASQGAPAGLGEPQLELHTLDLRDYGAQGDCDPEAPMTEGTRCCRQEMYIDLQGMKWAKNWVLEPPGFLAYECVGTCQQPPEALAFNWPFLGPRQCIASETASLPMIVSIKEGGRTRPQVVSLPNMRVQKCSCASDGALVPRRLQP

`O=C1C2C=CC(C(O)c3cc(C(F)(F)F)cc(C(F)(F)F)c3)N(Nc3ccccc3)C2C(=O)N1c1ccccc1` (stereo not given): the composite z-score in test [1] was 1.44; in test [3], -0.457; in test [4], 0.925; in test [5], 0.388; in test [6], -0.0425; in test [7], -0.358. Also, the composite z-score was 0.341 in test [8]; 1.07 in test [9]; 0.63 in [10]; -0.0814 in the test with Albumin (Bos taurus); 0.0435 in test [12]; -0.101 in test [13]. The composite z-score is 0.723 in [14]; 2.51 in test [15]; -0.233 in test [16]; 1.04 in the test with Sam68 (KHDRBS1); -0.357 in test [17]; -0.236 in [18]. In addition, the z-score in [2] was -0.761. Also, the composite Z-score in [11] is 0.837 (inactive).
For `C=CCOC(=O)[C@H]1[C@@H]2C(=O)O[C@@H](c3ccccc3)[C@@H](c3ccccc3)N2[C@@H](c2ccc(OCCOC(=O)[C@H]3C[C@H]4C(=O)N[C@@H](CCCCN(C)C)C(=O)N4[C@H]3c3cccc(OCCO)c3)cc2)[C@]12C(=O)Nc1ccc(I)cc12`, the composite z-score in test [1] is 1.4; in test [3], 0.713; in test [4], -0.0131; in test [5], -0.12; in [6], 0.108; in test [7], 0.0671. Besides, the composite z-score in [8] was 1.18; in test [9], 0.811; in test [10] it was 1.27; with Albumin (Bos taurus), -0.427; in test [12] it was 0.0306; in test [13], -0.154. Also, the composite z-score in test [14] was 0.228; in test [15], 0.986; in test [16] it was -0.0143; in the test on Sam68 (KHDRBS1), 1.3; in test [17], 1.39; in test [18], 1.12. The same compound showed a z-score in [2] of -2.45. Moreover, the composite Z-score in test [11] was 0.715 (inactive).
For `CN(C)CCCCNC(=O)[C@@H]1C[C@@H]2C(=O)N[C@@H](CCCCN)C(=O)N2[C@@H]1c1ccc(O)cc1`, the composite z-score was 0.0215 in test [1]; 0.886 in [3]; 1.53 in test [4]; -0.288 in test [5]; 0.0725 in test [6]; 0.213 in [7]. The composite z-score in test [8] is 0.654; in [9], 0.677; in test [10], 1.36; with Albumin (Bos taurus) it was -0.153; in [12], -0.0613; in test [13], -0.0241. Also, the composite z-score in [14] is -0.0397; in [15] it was 1.7; in test [16], 0.0496; with Sam68 (KHDRBS1), 0.239; in [17], 0.965; in [18], 1.19. In [2], this compound yielded a z-score of -1.04. For the same compound, in test [11], the composite Z-score was 0.237 (inactive).
`COc1ccc([Si](C)(C)[C@@H]2[C@@H](CC(=O)N3Cc4ccccc4C[C@H]3CO)O[C@]3(C(=O)N(Cc4cccc(N5CCC5=O)c4)c4ccccc43)[C@H]2C)cc1`: the composite z-score in test [1] is 1.12; in test [3] it was 0.558; in test [4], 0.18; in test [5] it was 0.0915; in test [6], -0.1; in [7] it was -0.0709. Moreover, the composite z-score is 0.0001 in [8]; 0.111 in test [9]; 1.08 in test [10]; -0.147 with Albumin (Bos taurus); 0.16 in test [12]; -0.117 in [13]. The composite z-score in [14] is 0.283; in test [15], 1.15; in test [16], 0.0905; with Sam68 (KHDRBS1) it was 1.22; in test [17], 0.711; in test [18], 0.961. Further, the z-score in [2] was -3.58. Moreover, the composite Z-score in test [11] is 0.3 (inactive).
Consider `COC(=O)c1c2oc(c1C(=O)OC)C(=O)N[C@@H](C(C)C)Cn1cc(nn1)C1(CCCCC1)NC(=O)N[C@H](CO)CC2`, for which the composite z-score was 0.218 in [1]; -0.05 in test [3]; -0.346 in test [4]; -0.403 in test [5]; -0.0269 in test [6]; -0.0769 in test [7]. Also, the composite z-score is 0.621 in test [8]; 0.764 in test [9]; -0.216 in test [10]; -0.0901 with Albumin (Bos taurus); -0.122 in test [12]; -0.0761 in test [13]. Further, the composite z-score in test [14] was 0.828; in test [15], 1.18; in [16], -0.0841; in the test on Sam68 (KHDRBS1), 0.194; in test [17], 0.199; in [18], 0.689. In [2], this compound gave a z-score of 1.48. Besides, the composite Z-score in test [11] is -0.203 (inactive).
